Laboratory results published in PubChem BioAssay AID602475 (National Center for Advancing Translational Sciences (NCATS), 2012).
Results filed as inconclusive are left out. Where a call stands in place of a potency, no number is given. Active and inactive are the calls of the source. The call rests on the fitted dose curve; in most records, active means well fitted inhibition curve with a large enough effect; inconclusive means small, poorly fitted or top-dose-only effect; inactive means no such curve, though single readings can be large or run the other way.

Molecular target: Luciferin 4-monooxygenase (Photinus pyralis) (UniProt P08659)
Experiment: FLuc inhibitory activity for the follow-up compounds in a biochemical assay with an in-house formulation of detection reagent
Summary of the method: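 Purified P. pyralis luciferase (10 nM) in 50 mM Tris acetate, compounds titrated 12-point from ~25uM to 0.1nM. In-house detection reagent added (450uM ATP, 1mM D-luciferin, 500uM coenzyme A, 5mM DTT, 1% Triton-X100); luminescence imaged.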

Chain of Luciferin 4-monooxygenase (Photinus pyralis) (P08659 whole entry, looked up): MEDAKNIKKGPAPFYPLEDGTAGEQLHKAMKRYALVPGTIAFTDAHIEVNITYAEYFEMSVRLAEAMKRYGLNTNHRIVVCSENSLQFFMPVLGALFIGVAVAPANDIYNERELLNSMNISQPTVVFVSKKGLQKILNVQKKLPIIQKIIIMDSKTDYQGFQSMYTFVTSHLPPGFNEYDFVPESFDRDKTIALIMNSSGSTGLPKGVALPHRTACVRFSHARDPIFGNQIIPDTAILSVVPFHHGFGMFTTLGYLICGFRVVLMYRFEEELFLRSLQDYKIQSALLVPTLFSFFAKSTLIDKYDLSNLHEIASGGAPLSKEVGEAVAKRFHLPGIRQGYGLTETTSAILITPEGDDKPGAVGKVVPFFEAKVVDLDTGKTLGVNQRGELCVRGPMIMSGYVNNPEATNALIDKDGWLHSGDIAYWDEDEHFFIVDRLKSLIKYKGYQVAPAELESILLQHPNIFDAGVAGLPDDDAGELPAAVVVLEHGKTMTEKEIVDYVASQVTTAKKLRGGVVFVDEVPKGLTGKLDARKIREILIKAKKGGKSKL

Nc1ccccc1-c1nc2ccccc2s1
Potency: inactive
